For experiment [1], the system named is XIP peptide (Xip251-270) binding. Description: small-molecule binders of XIP peptide, primary screen, biochemical, small-molecule microarray, fluorescence 635/667 nm, 0.1 µg/mL protein (AID 1182). Conditions: fluorescent protein binding, 635 nm, higher = more signal, called active from +8 up or from −8 down.
For experiment [2], the system named is XIP peptide (Xip251-270). Put plainly: small-molecule binders of XIP peptide, primary screen, biochemical, small-molecule microarray, fluorescence 635/667 nm, 0.5 µg/mL protein (AID 1183). Conditions: small-molecule microarray binding, fluorescence 635 nm; higher = more signal.
A short description of experiment [3]: Plasmodium falciparum growth inhibition, primary screen, strain 3D7, DAPI fluorescence, 100 nL (AID 1184).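 Further: parasites grown inside human red blood cells in medium with human serum.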 As to conditions: P. falciparum 3D7 growth, 3 d, higher = more signal.
Experiment [4] addresses Homeobox protein Hox-A13 (Mus musculus) (UniProt Q62424). Put plainly: inhibitors of HoxA13-DNA binding, primary screen, biochemical, fluorescence polarization, labeled oligonucleotide (AID 1185). As to conditions: 15 min, higher = more signal, called active from +8 up or from −8 down. (In general: Polarisation of emitted light reports the rotation of a fluorescent probe.)
Experiment [5] is described as follows: inhibitors of hydroxyurea-induced Chk1 phosphorylation, primary screen, imaging, HeLa, phospho-Chk1 antibody, percent positive cells (AID 1186). Conditions: hydroxyurea-induced phospho-Chk1 immunofluorescence imaging, higher = more signal.
A short description of experiment [6]: inhibitors of hydroxyurea-induced Chk1 phosphorylation, primary screen, imaging, HeLa, phospho-Chk1 nuclear intensity (AID 1187). Conditions: hydroxyurea-induced phospho-Chk1 immunofluorescence imaging, higher = more signal.

Calls of active or inactive are those of the source. Unless noted, how the calls were made is not given here.

Drawing on PubChem BioAssay, this text covers composite z-score and z-score for 26 molecules.

Sequence of Homeobox protein Hox-A13 (Mus musculus) (Q62424 whole entry, looked up): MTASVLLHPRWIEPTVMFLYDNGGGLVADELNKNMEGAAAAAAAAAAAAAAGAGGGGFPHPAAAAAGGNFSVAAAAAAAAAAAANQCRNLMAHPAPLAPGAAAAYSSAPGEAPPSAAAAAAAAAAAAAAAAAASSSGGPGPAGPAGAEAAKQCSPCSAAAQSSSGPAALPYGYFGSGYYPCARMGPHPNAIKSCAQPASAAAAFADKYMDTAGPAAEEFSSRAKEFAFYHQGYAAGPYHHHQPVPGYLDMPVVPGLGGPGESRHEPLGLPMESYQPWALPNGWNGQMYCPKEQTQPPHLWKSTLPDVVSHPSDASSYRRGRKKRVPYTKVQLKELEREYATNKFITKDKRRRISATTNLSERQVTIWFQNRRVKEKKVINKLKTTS

Take `CC(=CC1CCCCC1)[C@@H](NC(=O)c1ccc(C(F)(F)F)cc1)c1ccc(-c2ccccc2)cc1`: the values for the composite z-score in experiment [1] and in experiment [2] were -0.138 (inactive) and -0.569, respectively. In addition, the z-score in experiment [3] is -0.0178; in experiment [4], -1.48 (inactive); in experiment [5], 0.191 (inactive); in experiment [6], 0.498 (inactive).

As for `C=CCC(OC(C)=O)[C@@H]1[C@@H](N(Cc2ccc(-c3cccc(C(F)(F)F)c3)o2)C(=O)c2ccc(C)cc2)c2cc(OCCCO)ccc2N1C(=O)c1ccc(-c2ccccc2)cc1` (stereo partly specified), the values for the composite z-score in experiment [1] and in experiment [2] were 2.96 (inactive) and 0.0783, respectively. Besides, the z-score in experiment [3] is -2.5; in experiment [4], -1.07 (inactive); in experiment [5], -0.205 (inactive); in experiment [6], -0.266 (inactive).

As to `[N-]=[N+]=Nc1ccccc1[C@@H]1OC(c2ccc(OCCCO)cc2)=N[C@]1(CCS(=O)(=O)c1ccccc1)C(=O)N1CCOCC1`, the results for the composite z-score in experiment [1] and in experiment [2] were 1.12 (inactive) and 0.731, respectively. Besides, the z-score in experiment [3] was -2.09; in experiment [4] it was -1.96 (inactive); in experiment [5], 0.0445 (inactive); in experiment [6], 0.143 (inactive).

As to `CC(C)OC(=O)CC(=O)CC(O)c1ccc(C#N)cc1` (stereo unspecified), the figures for the composite z-score in experiment [1] and in experiment [2] were 3.17 (inactive) and 0.21, respectively. The z-score in experiment [3] was 0.393; in experiment [4] it was -0.306 (inactive); in experiment [5], -1.26 (inactive); in experiment [6], -1.44 (inactive).

Turning to `Cc1ccc(S[C@]2(C(=O)NCC(C)C)CC(=O)N(Cc3ccccc3)[C@@H]2c2ccc(CO)cc2I)cc1`, the composite z-score in experiment [1] is 0.0656 (inactive); in experiment [2] it was 0.292. Further, the z-score in experiment [3] was -0.769; in experiment [4] it was -3.29 (inactive); in experiment [5], 0.292 (inactive); in experiment [6], 0.556 (inactive).

On to `CC1=C2[C@@H](CCc3ccccc3)OB(O)C[C@@H]2n2c(=O)n(-c3ccccc3)c(=O)n2C1`, for which the figures for the composite z-score in experiment [1] and in experiment [2] were -0.105 (inactive) and 0.777, respectively. For the same molecule, the z-score in experiment [3] is 1.65; in experiment [4], -5.44 (inactive); in experiment [5], -0.0397 (inactive); in experiment [6], 0.208 (inactive).

As to `Cc1ccc(S[C@]2(C(=O)NCC(C)C)CC(=O)N(Cc3ccccc3Cl)[C@@H]2c2ccc(CO)cc2)cc1`, the values for the composite z-score in experiment [1] and in experiment [2] were 0.0729 (inactive) and -0.313, respectively. The z-score in experiment [3] is 0.423; in experiment [4], -2.53 (inactive); in experiment [5], 0.259 (inactive); in experiment [6], 0.658 (inactive).

`COc1ccc(C(O)C2C=CC3C(=O)N(c4ccccc4)C(=O)C3N2Nc2ccc([N+](=O)[O-])cc2)cc1OCc1ccccc1` (stereo unspecified): the composite z-score was 0.522 (inactive) in experiment [1] and 0.891 in experiment [2]. Further, the z-score in experiment [3] is -0.303; in experiment [4] it was -1.46 (inactive); in experiment [5], -0.105 (inactive); in experiment [6], -1.67 (inactive).

`CCCN1C(=O)[C@@]2(CCC(=O)OC(C)(C)C)N=C(c3ccc(OCCCO)cc3)O[C@H]2c2ccccc21`: the figures for the composite z-score in experiment [1] and in experiment [2] were 0.317 (inactive) and 0.563, respectively. Besides, the z-score in experiment [3] is -2.31; in experiment [4] it was -3.53 (inactive); in experiment [5] it was -0.0458 (inactive); in experiment [6], 0.261 (inactive).

For the molecule `O=C1O[C@@H](c2ccccc2)[C@@H](c2ccccc2)N2[C@@H](c3ccc(OCCO)cc3)[C@]3(C(=O)Nc4ccc(C#CC5=CCCCC5)cc43)[C@@H](C(=O)O)[C@H]12`, the results for the composite z-score in experiment [1] and in experiment [2] were 0.383 (inactive) and 0.504, respectively. Also, the z-score in experiment [3] is 0.287; in experiment [4] it was -3.99 (inactive); in experiment [5] it was 0.419 (inactive); in experiment [6], 0.542 (inactive).

For `[N-]=[N+]=NCc1ccccc1C[C@]1(C(=O)NCCN2CCOCC2)N=C(c2ccc(OCCCO)cc2)O[C@H]1c1ccccc1N=[N+]=[N-]`, the composite z-score in experiment [1] is 0.281 (inactive); in experiment [2] it was 0.614. Also, the z-score in experiment [3] was -2.1; in experiment [4] it was -1.02 (inactive); in experiment [5], -0.2 (inactive); in experiment [6], 0.0241 (inactive).

In the case of `COC(=O)C[C@@H]1C[C@H](C)[C@]2(O1)C(=O)N(Cc1ccccc1)c1ccc(NC(C)=O)cc12`, the composite z-score in experiment [1] was -0.16 (inactive); in experiment [2] it was 0.295. In addition, the z-score in experiment [3] is -1.78; in experiment [4] it was -3.77 (inactive); in experiment [5], -0.139 (inactive); in experiment [6], -0.194 (inactive).

In the case of `CCOc1cc(C(O)C2C=CC3C(=O)N(c4ccccc4)C(=O)C3N2Nc2ccc([N+](=O)[O-])cc2)ccc1O` (stereo unspecified), the figures for the composite z-score in experiment [1] and in experiment [2] were -0.394 (inactive) and 0.546, respectively. Besides, the z-score is -1.76 in experiment [3], -5.51 (inactive) in experiment [4], 0.555 (inactive) in experiment [5] and -0.452 (inactive) in experiment [6].

Turning to `CCCCC(CC)C(O)C1C=CC2C(=O)N(c3ccccc3)C(=O)C2N1Nc1ccccc1` (stereo unspecified), the composite z-score in experiment [1] was -0.147 (inactive); in experiment [2] it was 0.216. Besides, the z-score is -0.392 in experiment [3], -1.89 (inactive) in experiment [4], -0.335 (inactive) in experiment [5] and -0.23 (inactive) in experiment [6].

On to `CC(=O)NCCCC[C@@H]1NC(=O)[C@@H]2C[C@H](C(=O)NCCCCN(C)C)[C@H](c3ccc(O)cc3)N2C1=O`, for which the results for the composite z-score in experiment [1] and in experiment [2] were -0.308 (inactive) and -0.208, respectively. Also, the z-score in experiment [3] is 0.101; in experiment [4], -0.795 (inactive); in experiment [5], -0.396 (inactive); in experiment [6] it was -0.291 (inactive).

Take `CC(C)c1ccc(NN2C(C(O)c3ccc(N(C)C)cc3)C=CC3C(=O)N(c4ccccc4)C(=O)C32)cc1` (stereo unspecified): the composite z-score in experiment [1] was -0.0313 (inactive); in experiment [2], 0.618. Besides, the z-score in experiment [3] is -0.286; in experiment [4] it was -2.2 (inactive); in experiment [5], 0.148 (inactive); in experiment [6], -0.072 (inactive).

Turning to `CC(=O)C1=CCC(c2ccccc2)N(S(=O)(=O)c2ccc(C)cc2)C1` (stereo unspecified), the composite z-score in experiment [1] is 0.651 (inactive); in experiment [2] it was 0.473. Besides, the z-score was -1.33 in experiment [3], -3.89 (inactive) in experiment [4], 0.532 (inactive) in experiment [5] and 0.216 (inactive) in experiment [6].

For `C=CC[C@@]1(C(=O)NCC(O)CO)N=C(c2ccc(OCCCO)cc2)O[C@@H]1c1ccccc1N=[N+]=[N-]` (stereo partly specified), the values for the composite z-score in experiment [1] and in experiment [2] were 1.06 (inactive) and 0.885, respectively. For the same molecule, the z-score in experiment [3] is -1.84; in experiment [4], -3.62 (inactive); in experiment [5], -0.0138 (inactive); in experiment [6], 0.107 (inactive).

Consider `CCCCCCCCCCC(O)C1C=CC2C(=O)N(Cc3ccccc3)C(=O)C2N1n1cnnc1` (stereo unspecified), for which the results for the composite z-score in experiment [1] and in experiment [2] were 0.109 (inactive) and 0.609, respectively. The z-score was -1.08 in experiment [3], -2.2 (inactive) in experiment [4], 0.577 (inactive) in experiment [5] and -0.034 (inactive) in experiment [6].

With `CS(=O)(=O)CCOC(=O)C1=CC(c2ccc(CO)cc2)=CC(C2CC2)N(Cc2cc3c(cc2Br)OCO3)C=C1C(=O)OCCS(C)(=O)=O` (stereo unspecified), the composite z-score in experiment [1] was 0.0295 (inactive); in experiment [2], 0.639. Besides, the z-score in experiment [3] was -2.58; in experiment [4] it was -2.94 (inactive); in experiment [5], -0.572 (inactive); in experiment [6] it was -0.534 (inactive).

With `COc1ccc(CCNC(=O)[C@@]2(Sc3ccc(C)cc3)CC(=O)N(Cc3ccccc3Cl)[C@@H]2c2ccc(CO)cc2I)cc1`, the composite z-score in experiment [1] is 0.259 (inactive); in experiment [2] it was 0.391. Besides, the z-score in experiment [3] is -0.694; in experiment [4], -2.24 (inactive); in experiment [5], 0.351 (inactive); in experiment [6], 0.606 (inactive).

Consider `COCCCNC(=O)[C@@]1(CCC(=O)OC(C)(C)C)N=C(c2ccc(OCCCO)cc2)O[C@H]1c1ccccc1CN=[N+]=[N-]`, for which the composite z-score is 0.748 (inactive) in experiment [1] and 0.761 in experiment [2]. The z-score in experiment [3] was -1.99; in experiment [4] it was -5.33 (inactive); in experiment [5], -0.376 (inactive); in experiment [6] it was -0.101 (inactive).

As to `O=C1O[C@@H](c2ccccc2)[C@@H](c2ccccc2)N2[C@@H](c3ccc(O)cc3)[C@]3(C(=O)Nc4ccc(C#CC5(O)CCCCCC5)cc43)[C@@H](C(=O)N3CCCCCCC3)[C@H]12`, the composite z-score in experiment [1] is 1.51 (inactive); in experiment [2], 0.855. The z-score in experiment [3] is -0.667; in experiment [4], 1.7 (inactive); in experiment [5], -0.129 (inactive); in experiment [6], -0.0414 (inactive).

As to `CCCCC=C[C@@H](NC(=O)c1ccc(C(=O)OC)cc1)c1ccccc1`, the results for the composite z-score in experiment [1] and in experiment [2] were 2.97 (inactive) and 0.0677, respectively. For the same molecule, the z-score in experiment [3] is -1.38; in experiment [4], -4.21 (inactive); in experiment [5], 0.492 (inactive); in experiment [6], 0.256 (inactive).

For the molecule `CCOC(=O)[C@H]1C[C@H]2O[C@@]23C[C@H]1C(=O)N1CCCC1[C@@H]3O[Si](C)(C)C(C)(C)C` (stereo partly specified), the composite z-score in experiment [1] is -0.0593 (inactive); in experiment [2], -0.829. Also, the z-score was -0.329 in experiment [3], -5.3 (inactive) in experiment [4], -0.0084 (inactive) in experiment [5] and -0.115 (inactive) in experiment [6].

Regarding `CCN(CC)c1ccc(N2CC=CC34O[C@@H]5/C=C\CCCOC(=O)C5[C@H]3C(=O)N(C(CO)C(C)C)[C@@H]4C2=O)cc1` (stereo partly specified), the composite z-score in experiment [1] was 1.05 (inactive); in experiment [2], 0.559. For the same molecule, the z-score was 0.604 in experiment [3], -6.07 (inactive) in experiment [4], 0.169 (inactive) in experiment [5] and -0.0477 (inactive) in experiment [6].
